Bioassay records: PubChem, Paczesny and Yang Labs, IUPUI and University of Michigan
ST2 inh: inhibitors of human ST2 (IL1RL1) binding to IL-33 | Q01638 | AlphaLISA ST2-Fc/biotin-IL-33 interaction, 1 h | inhibition, % for hits at 17 µM | hit rate 2.3% among 78,000 | AID 1259354; in the data active = inhibition above about 30%
Target sequence (Q01638 whole entry, looked up): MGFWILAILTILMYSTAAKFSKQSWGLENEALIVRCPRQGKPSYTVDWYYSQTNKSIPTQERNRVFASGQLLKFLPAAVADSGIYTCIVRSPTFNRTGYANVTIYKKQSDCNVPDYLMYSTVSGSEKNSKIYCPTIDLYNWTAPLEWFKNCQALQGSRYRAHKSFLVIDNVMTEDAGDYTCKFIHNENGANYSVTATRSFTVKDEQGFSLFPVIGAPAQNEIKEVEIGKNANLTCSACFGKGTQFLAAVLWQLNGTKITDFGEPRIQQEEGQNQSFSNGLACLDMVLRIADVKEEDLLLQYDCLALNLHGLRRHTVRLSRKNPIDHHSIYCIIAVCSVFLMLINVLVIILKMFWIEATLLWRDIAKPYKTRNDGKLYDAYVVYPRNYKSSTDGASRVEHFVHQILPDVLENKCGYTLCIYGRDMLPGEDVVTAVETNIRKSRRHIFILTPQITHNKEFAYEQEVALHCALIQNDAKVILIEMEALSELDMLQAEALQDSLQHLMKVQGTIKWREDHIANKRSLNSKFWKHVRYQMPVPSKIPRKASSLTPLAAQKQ
Starred values were filed as active, the others as inactive; i = inactive. Only a selection was taken, and hits are over-represented in it overall.

SMILES	ST2 inh
COc1cc(/C=C2\C=C(c3ccc(Cl)cc3)OC2=O)cc(Br)c1OC	i
O=[N+]([O-])c1ccc(S(=O)(=O)N2CCN(c3ccc(Cl)cc3)CC2)cc1	33%*
COc1ccc(-c2nc3sccn3c2Nc2ccc3c(c2)OCO3)cc1	30%*
O=[N+]([O-])c1ccccc1S(=O)(=O)Nc1ccc(I)cc1	i
Cc1ccc(-n2ncc3c(=O)n(-c4ccc(C)c(C)c4)c(C)nc32)cc1	i
COC(=O)c1ccc(C(=O)N=c2sc3cc(F)ccc3n2C)cc1	i
CS(=O)(=O)NCCC1CN(Cc2ccnc3ccccc23)CCO1 (stereo unspecified)	i
C/C(Cl)=C\CN1C(=O)C(=O)c2cccc(C)c21	54%*
COc1ccc(/C=C2/C=C(c3ccc(C)cc3)OC2=O)cc1OC	32%*
CCc1ccc(OCC(=O)NCC(C)C)cc1	i
CC1(C)CC(=O)N(c2nc3ccccc3s2)C(=O)C1	i
COc1ccc(NC(=O)c2oc3ccccc3c2NC(=O)c2cc3ccccc3oc2=O)cc1	i
CCc1c(-c2ccc(C)cc2)nc2ccccc2c1C(=O)O	i
O=C(O)CCC(=O)N1N=C(c2ccccc2)CC1c1ccc(Cl)cc1 (stereo unspecified)	i
CC1CCN(Cc2cc(Cn3ccnc3)c3cccnc3c2O)CC1	51%*
CN1CCN([C@@H]2CCN(Cc3ccc4cc(F)ccc4n3)C[C@H]2O)CC1	i
COc1ccc(-n2c(CCN)n[nH]c2=O)cc1OC	i
CC1CC(=O)N(Cc2ccc(F)cc2)c2ccccc2S1 (stereo unspecified)	i
O=C(NC1CCCCC1)c1ccccc1S(=O)O	i
O=C(O)c1cc(-c2c[nH]c3ccccc23)n[nH]1	i
Clc1ccc(CN2CCN(c3ccccn3)CC2)cc1Cl	i
COc1cc(/C=C2/C(=O)NN(c3ccc(Cl)cc3)C2=O)cc(OC)c1O	30%*
CC(C)CC(C(=O)Nc1nccs1)N1C(=O)c2ccccc2C1=O (stereo unspecified)	i
O=C(c1ccc(NCc2ccoc2)nc1)N1CCC(N2CCOCC2)CC1	i
Cc1cc2n(c1)CCn1c(C)ccc1-2	63%*
SMILES	ST2 inh
OC1(c2ccccc2)CCN(Cc2cnc3c(-c4ccccc4)cnn3c2)CC1	33%*
Cc1ccc(NCC2OCc3ccccc3CO2)cc1	97%*
Cc1cc(Nc2ccccc2)nc(Nc2ccc(NC(=O)C3CCCCC3)cc2)n1	i
O=C(NC1CCCc2ccccc21)c1ccc(Cn2c(=O)[nH]c3ccsc3c2=O)cc1 (stereo unspecified)	i
COc1ccc(N=Cc2cc(Cl)cc([N+](=O)[O-])c2O)cc1Cl	i
COc1cccc(-c2ccccc2NC(=O)C2CCN(Cc3cccc4ncccc34)CC2)c1	i
Cc1cccn2c(=O)c(C=Nc3ccccc3)c(NCc3ccco3)nc12	i
Cc1ccccc1C(=O)N1CCN(c2ccc([N+](=O)[O-])c(NCCc3ccccc3)c2)CC1	i
O=[N+]([O-])c1cccc(N=Cc2ccc(Br)c([N+](=O)[O-])c2)c1	i
COc1ccc(S(=O)(=O)NCc2nc3cccnc3n2Cc2ccccc2OC)cc1	i
CC(=O)Nc1ccc(S(=O)(=O)N2C[C@@H]3C[C@H](C2)c2ccc(-c4ccc(OC(F)(F)F)cc4)c(=O)n2C3)cc1	i
COc1ccc(Br)cc1C=Nc1c(-c2ccco2)nc2ccccn12	30%*
CCCCn1ncc(C)c1NC(=O)Cc1ccc2c(c1)OCO2	i
Cc1nc(C(C)N(C)Cc2ncccc2C(=O)O)c(C)s1 (stereo unspecified)	i
Cc1ccc(-c2nc(S(=O)(=O)c3ccc(C)cc3)c(N3CCOCC3)o2)cc1	i
CC(C)N1CCN(C(=O)C2CCCN(Cc3ccco3)C2)CC1 (stereo unspecified)	i
Fc1ccc(CN2CCN(c3ccccn3)CC2)c(F)c1	i
COc1ccc(S(=O)(=O)N2CCC(C(=O)Nc3cccc(SC)c3)CC2)cc1	i
Cc1cccc(N=Cc2nc(-c3ccc(Cl)cc3)oc2O)n1	i
COc1ccc(NC(=O)N[C@H]2CO[C@H]3[C@@H]2OC[C@H]3OC(=O)Nc2ccc(C(C)=O)cc2)cc1	i
O=C(Nc1cnc2n1CCCC2)c1ccc2sc3c(c2c1)CCNC3=O	i
N#C/C(=C\c1ccc2c(c1)OCO2)c1nc2ccccc2[nH]1	i
COc1ccc(/C=C2\SC(N3CCCC3)=NC2=O)cc1	i
CN(C)c1cccc(C(=O)N2CCC3(CCCN(CCc4ccccc4)C3)C2)c1 (stereo unspecified)	i
COc1ccc(-c2noc([C@@H]3C[C@H](NC(=O)CCC(=O)O)CN3C)n2)cc1	30%*
SMILES	ST2 inh
COc1cc(-n2ccnc2-c2cc(C)c(C)o2)ccc1NC(C)=O	i
COc1ccc(-c2noc([C@@H]3C[C@@H](O)CN3Cc3ccc(OC)c(OC)c3OC)n2)cc1	i
COc1ccc(CN2CCN(C)C(C(=O)O)C2)cc1O (stereo unspecified)	i
Cn1c(=NC(=O)c2ccc(S(=O)(=O)N3CCCC3)cc2)sc2c3ccccc3ccc21	i
O=C1NN(c2ccccc2)C(=O)/C1=C/c1ccccc1OCc1c(F)cccc1Cl	41%*
O=[N+]([O-])c1cccc2c(Br)[nH]nc12	i
Cc1nc(C)c(C(=O)N2Cc3cnc(CC(C)C)nc3C2)s1	i
Cc1c(Cl)c([N+](=O)[O-])nn1CCCC(=O)Nc1ccc(Br)cc1	i
Cc1ccc(CN2CCC[C@H]2c2nc(-c3ccc(F)cn3)no2)cc1	i
CC1=NN(c2cccc(Br)c2)C(=O)/C1=C\c1ccc(N(C)C)cc1	i
Cc1cc(C(=O)N(C)Cc2snnc2C)nc(C)n1	i
COc1ccc(OC)c(C2CCN(c3ncnc4[nH]ccc34)C2)c1 (stereo unspecified)	i
COc1ccc(Nc2nc3c(C)cccn3c(=O)c2C=NCc2ccccc2)cc1	40%*
O=C(CSc1nc2c(c(=O)n1-c1ccc(Cl)cc1)SCC2)Nc1cccc(Cl)c1	i
CCS(=O)(=O)CC(C(C)(C)C)S(=O)(=O)CC (stereo unspecified)	i
Cc1ccc(OCCN(C)Cc2ccccc2C(=O)O)c(C)c1	i
Cc1ccccc1NC(=O)CC(=O)N(C)CCN1CCCCC1=O	i
CC1=C[C@@H](CNC(=O)c2ccncc2)[C@H](C(C)C)C[C@H]1CC(=O)NCc1ccc(C#N)cc1	i
Nc1nonc1-n1nnc(C(=O)N2CCCC2)c1-c1ccccc1	i
O=C(c1ccc(F)c(F)c1)N1CCN=C1SCc1cccnc1	i
Cc1ccc(-c2nnc(Nc3cccc(O)c3)c3ccccc23)cc1S(=O)(=O)NC(C)(C)CO	i
COc1ccc(OC)c(C2CCN(c3cc(OC)ncn3)C2)c1 (stereo unspecified)	i
O=[N+]([O-])c1cccc2ccc(N3CCCCC3)nc12	30%*
CCOc1cc(CN2CCN(c3ccccn3)CC2)ccc1O	i
Cc1cc(Cl)ccc1OC(C)C(=O)Nc1nncs1 (stereo unspecified)	i
C=CCn1cc(CN2CCN(c3ncccc3C)CC2)c(C)n1	i
Cc1cccc(OCCOCCOc2ccc(/C=C3\C(=O)NN(c4ccccc4)C3=O)cc2)c1	34%*
